# From PubChem BioAssay (NCI)
# Compounds without any hit were thinned out: in the full panel of roughly 83,000, 20% have a hit.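 Assay: single dose, 48 h. Readout: percent growth (0 = no net growth; negative = cell death). Active: <10.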 Values without a mark were called inactive. The source made the active and inactive calls.
# Key:
# Experiment in all cases: NCI-60 one-dose screen, 48 h (100 = growth as untreated, 0 = no growth, -100 = all killed)
# Details in all cases: 10 µM unless noted
# DU-145 prostate = test system: DU-145 prostate
# K-562 leukemia = test system: K-562 leukemia
# MALME-3M melanoma = test system: MALME-3M melanoma
# MDA-MB-231 breast = test system: MDA-MB-231 breast
# RXF 393 renal = test system: RXF 393 renal
# SF-268 CNS = test system: SF-268 CNS
# SF-295 CNS = test system: SF-295 CNS
# SF-539 CNS = test system: SF-539 CNS
# UACC-257 melanoma = test system: UACC-257 melanoma
# M14 melanoma = test system: M14 melanoma
# HCT-15 colon = test system: HCT-15 colon
# HT29 colon = test system: HT29 colon
# SNB-75 CNS = test system: SNB-75 CNS
# SNB-19 CNS = test system: SNB-19 CNS
# U251 CNS = test system: U251 CNS
# PC-3 prostate = test system: PC-3 prostate
# SK-MEL-5 melanoma = test system: SK-MEL-5 melanoma
# UACC-62 melanoma = test system: UACC-62 melanoma
# LOX IMVI melanoma = test system: LOX IMVI melanoma
# SK-MEL-28 melanoma = test system: SK-MEL-28 melanoma
SMILES,growth (DU-145 prostate),growth (K-562 leukemia),growth (MALME-3M melanoma),growth (MDA-MB-231 breast),growth (RXF 393 renal),growth (SF-268 CNS),growth (SF-295 CNS),growth (SF-539 CNS),growth (UACC-257 melanoma),growth (M14 melanoma),growth (HCT-15 colon),growth (HT29 colon),growth (SNB-75 CNS),growth (SNB-19 CNS),growth (U251 CNS),growth (PC-3 prostate),growth (SK-MEL-5 melanoma),growth (UACC-62 melanoma),growth (LOX IMVI melanoma),growth (SK-MEL-28 melanoma)
O=c1cc(-c2ccc(Cl)cc2)[nH]c2ccccc12,97.4%,33%,84.7%,81.6%,76.4%,86.1%,84.1%,94.5%,73.3%,71.8%,59.1%,86.3%,85.3%,91.5%,80%,75.7%,59.1%,67.8%,71.4%,78.1%
CCN(CC)c1nc(SCC(=O)Nc2nc3ccc(C)cc3s2)nc(-c2ccccc2)c1C#N,101%,86.5%,103%,78%,97.3%,88.5%,92.9%,89.2%,96.5%,101%,83.8%,79.6%,85.6%,89.5%,87.6%,67%,90.2%,67.9%,98%,103%
COc1ccc(C2c3ccc4ccccc4c3Oc3nc(C)[nH]c(=O)c32)cc1 (stereo not given),114%,90.6%,97%,93.6%,108%,94.3%,105%,96.8%,111%,95.7%,99.6%,142%,76.8%,94.7%,103%,96%,101%,94.5%,88.8%,98.7%
COc1cc(/C=N/NC(=O)Cn2c(C(C)C)nc3ccccc32)ccc1O,110%,100%,105%,95.5%,95.7%,91.2%,104%,94.4%,98.2%,92.6%,98.7%,98.2%,81.5%,99.4%,110%,94.8%,97.6%,89.8%,102%,109%
COc1cc(C(=O)/C=C/c2c(-c3ccc(F)cc3)nc3sc(C)cn23)cc(OC)c1OC,39.2%,7.75% (active),6.76% (active),38.2%,44.2%,40.4%,32.4%,57.7%,21.4%,32.3%,35.5%,41.5%,50.1%,66.5%,32.9%,10.7%,-88.8% (active),23.1%,25.1%,12.4%
COc1ccc(Cl)cc1NC(=O)C(Br)C(Br)C(=O)O (stereo not given),97.2%,-27% (active),46.2%,46.2%,44.4%,19.7%,99.8%,77.7%,60.8%,75.9%,67.5%,108%,103%,122%,49.9%,56.3%,-82.2% (active),7.23% (active),-69.8% (active),60.1%
Cc1ccccc1NC(=O)N/C(N)=N/c1nc(-c2cccc([N+](=O)[O-])c2)cs1,69.3%,9.08% (active),33%,50.4%,56.7%,64%,15.8%,41.1%,51.5%,19%,24.8%,17.1%,-9.74% (active),44.1%,40.4%,58%,49.3%,34.1%,-10.5% (active),54.1%
CCOC(=O)C/C(C)=N\NC(=O)c1ccncc1,107%,93.2%,83.8%,102%,72.3%,101%,92.9%,97.7%,107%,106%,108%,100%,107%,87.7%,107%,96.5%,104%,88.1%,105%,116%
O=C(Nc1cccc(Cl)c1)c1cc(N=Nc2ccc([N+](=O)[O-])cc2Cl)ccc1O,116%,26.3%,43.7%,64.1%,29.6%,90.6%,55.1%,54.2%,-1.95% (active),103%,72.5%,76.7%,66.4%,73.2%,63.9%,34.8%,43.3%,79.2%,98.3%,85.5%
CC(=O)[C@@H]1CC[C@]2(COS(=O)(=O)c3ccc(C)cc3)CC[C@]3(C)[C@H](CC[C@@H]4[C@@]5(C)CCCNC(C)(C)[C@@H]5CC[C@]43C)[C@@H]12,86.6%,2.27% (active),88.1%,96.4%,63.9%,73.2%,101%,77.4%,49.9%,79%,32%,2.18% (active),83.2%,91.7%,61.8%,56.8%,76.2%,58.9%,14%,85.6%
COc1ccccc1NC(=O)N/C(N)=N/c1nc2ccccc2s1,19.3%,12.9%,57.6%,48.1%,4.12% (active),49.5%,39.2%,-31.5% (active),75.4%,8.17% (active),16.5%,8.24% (active),22.6%,37.5%,18.3%,25%,23.7%,31.4%,34.3%,53.4%
N=C(N)c1ccc(-c2ccc(-c3cncc4ccccc34)s2)s1,-90% (active),-59.4% (active),-59.1% (active),-72.3% (active),-74.9% (active),-71.5% (active),-81.3% (active),-77.6% (active),123%,-76.8% (active),-74.2% (active),-77.1% (active),-95.9% (active),-54.8% (active),-92.5% (active),-80.8% (active),-89.5% (active),-64.5% (active),-78.1% (active),-69.7% (active)
Cn1c(-c2c(N)n(Cc3cccnc3)c3nc(C#N)c(C#N)nc23)nc2ccccc21,95.7%,51.1%,53.5%,89.2%,65.9%,98.8%,110%,64.7%,102%,91.1%,94.5%,92.1%,96.6%,103%,94.3%,66%,89.2%,89.8%,97.4%,113%
Cc1ccc(C(=O)COc2cccc(/C=C3\Oc4ccccc4C3=O)c2)cc1,123%,75.8%,106%,83.1%,94.5%,120%,120%,103%,129%,101%,105%,114%,104%,99.4%,99.7%,101%,123%,73.2%,104%,135%
CCOc1ccccc1-n1c(CN2CCN(C(=O)COc3ccc(CNCCCCCCN4C5CCCC4CC(OC(=O)Nc4cc(C)ccc4OC)C5)cc3)CC2)nc2ccccc2c1=O (stereo not given),-98.5% (active),-56.9% (active),-84.9% (active),-91.1% (active),-76.8% (active),-77.1% (active),-92.6% (active),-92.8% (active),-95.6% (active),-77.6% (active),-84.4% (active),-85.6% (active),-99.2% (active),-89.9% (active),-99.2% (active),-85.6% (active),-96.5% (active),-89.3% (active),-92% (active),-93% (active)
Clc1cccc(Cl)c1C(Nc1nc2ccccc2s1)Nc1nc2ccccc2s1,131%,79.6%,123%,104%,104%,105%,143%,93.6%,102%,122%,83.6%,108%,80.8%,99.1%,94.7%,74.2%,88.4%,95.7%,86.1%,109%
